# BAZ2B block – blocks human BAZ2B | Q9UIF8 | AlphaScreen BAZ2B-H3K14Ac peptide displacement | Potency, µM (titrated, usually from 114 µM), for the others: top-dose activity change, negative = inhibition, usual class: inhibitors | 4.4% of 360,000 active; further: on the % scale 0 is the no-effect control and ±100 the full control effect; nearly all actives have a fitted effect of over 60% in size
#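 AlphaScreen displacement: compounds (up to 110uM) incubated 30 min at room temperature with a preformed 50 nM BAZ2B/50 nM biotinylated H3K14Ac peptide complex in PBS pH 7.4 with Tween-20. Donor and acceptor beads at 10 ug/mL final added, 20 min light-protected before reading.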
# JMJD2A Tudor inh – JMJD2A Tudor domain (human) inhibition | AlphaScreen JMJD2A-Tudor / H3K4me3 peptide binding | 4.4% of 390,000 active | AID 504339 | O75164 | Potency, µM (series often up to 114 µM), for inactives: at the highest dose activity change, negative = inhibition, usual class: inhibitors; further: on the % scale 0 is the no-effect control and ±100 the full control effect; nearly all actives have a fitted effect of over 50% in size
# VDR inh – blocks the human vitamin D receptor. P11473. VDR-SRC2-3 peptide fluorescence polarization, 2 h. Potency, µM, for inactives: max response, negative = inhibition, most hits filed as inhibitors. 0.93% of 400,000 active; further: on the % scale 0 is the no-effect control and ±100 the full control effect
# Target sequence (P11473 whole entry, looked up): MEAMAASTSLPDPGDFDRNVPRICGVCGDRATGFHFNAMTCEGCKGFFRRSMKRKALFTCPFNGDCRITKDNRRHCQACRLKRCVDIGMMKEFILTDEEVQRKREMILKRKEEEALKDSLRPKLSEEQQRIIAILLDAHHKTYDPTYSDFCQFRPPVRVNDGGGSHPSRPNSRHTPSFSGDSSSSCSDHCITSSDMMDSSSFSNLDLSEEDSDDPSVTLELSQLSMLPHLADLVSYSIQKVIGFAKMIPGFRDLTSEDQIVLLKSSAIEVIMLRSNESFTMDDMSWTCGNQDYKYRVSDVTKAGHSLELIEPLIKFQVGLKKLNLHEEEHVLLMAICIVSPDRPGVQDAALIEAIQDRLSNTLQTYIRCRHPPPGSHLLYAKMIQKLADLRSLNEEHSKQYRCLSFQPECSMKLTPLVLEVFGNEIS
#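 Measured by FP: displacement of SRC2-3 coactivator peptide from VDR by library compounds, following a two-hour ambient incubation.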
# PLK1 PBD block – PLK1 (human) polo-box domain binding inhibition | P53350 | Plk1 PBD binding of FITC phosphopeptide, fluorescence polarization | AID 720504 | 2.8% of 360,000 active | Potency, µM, for inactives: max response, negative = inhibition, most hits filed as inhibitors; further: series mostly up to about 57 µM; on the % scale 0 is the no-effect control and ±100 the full control effect; nearly all actives have a fitted effect of over 65% in size
# G9a block – G9a (human) methyltransferase inhibition; Q96KQ7; G9a H3K9 monomethylation, AlphaScreen, 2 h; Potency, µM (titrated, usually from 102 µM), for inactives: at the top dose activity, negative = inhibition, usual class: inhibitors; 8.8% of 350,000 active; AID 504332; further: on the % scale 0 is the no-effect control and ±100 the full control effect; nearly all actives have a fitted effect of over 75% in size
# Target sequence (Q96KQ7 913-1193 limits assumed): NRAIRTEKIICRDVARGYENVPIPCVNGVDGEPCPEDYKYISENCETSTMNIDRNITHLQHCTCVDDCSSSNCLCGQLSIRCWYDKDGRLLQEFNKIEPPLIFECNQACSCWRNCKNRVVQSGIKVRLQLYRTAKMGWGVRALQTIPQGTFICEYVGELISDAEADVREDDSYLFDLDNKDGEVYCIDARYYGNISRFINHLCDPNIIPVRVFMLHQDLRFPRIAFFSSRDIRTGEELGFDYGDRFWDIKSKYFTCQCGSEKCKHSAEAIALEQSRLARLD
#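 Using a bead-based AlphaScreen, monomethylated H3K9 product from 2 h room-temperature reactions (G9a 20 nM, peptide 500 nM, SAM 20 uM) was detected with 0.5 ug/mL rabbit anti-H3K9me1 antibody.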
# HP1b binding inh – blocks HP1-beta chromodomain binding to methylated histone tails. P83916. AlphaScreen HP1-beta / biotin-H3K9me3 peptide binding. Potency, µM (titrated, usually from 114 µM), inactives show top-dose activity change, negative = inhibition, hits mostly inhibitors. 0.56% of 390,000 active. AID 540317; further: nearly all actives have a fitted effect of over 70% in size
#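 HP1-beta protein (50 nM final) preincubated 30 min at room temperature with biotinylated H3(1-18)K9me3 peptide (50 nM) in PBS pH 7.4, 0.01% Tween-20, then compound added for 30 min. AlphaScreen streptavidin donor/nickel chelate acceptor beads (10 ug/mL final), 30 min dark, luminescence read.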
# VDR inh confirm – confirmation of human vitamin D receptor inhibitors; shares compounds with VDR inh; VDR-coactivator inhibition assay, qHTS confirmation; Potency, µM, most hits filed as inhibitors; 89% of 840 active; AID 602199
# VDR FP – blocks human VDR-coactivator binding in fluorescein assay. shares compounds with VDR inh. VDR-coactivator binding, fluorescein fluorescence polarization. Potency, µM (top dose mostly 57.1 µM), for inactives: at the highest dose activity change, negative = inhibition, hits mostly inhibitors. 48% of 840 active. AID 602200
# VDR bla reporter – VDR (human) inhibition, cell-based beta-lactamase validation. shares compounds with VDR inh. VDR beta-lactamase reporter cells, FRET ratio; cells co-treated with VDR agonist LG190178. Potency, µM (highest dose often 46.1 µM), for the others: at the top dose activity change, negative = inhibition, most hits filed as inhibitors. 23% of 840 active. AID 602202; further: on the % scale 0 is the no-effect control and ±100 the full control effect
# VDR cytotox – cell toxicity, VDR inhibitor hit counter-screen | shares compounds with VDR inh | cytotoxicity counter-screen, cell viability, qHTS | Potency, µM (titrated, usually from 48.3 µM), without a hit: at the highest dose activity change, negative = cytotoxicity, usual class: cytotoxic | 18% of 840 active | AID 602204;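 further: plate controls were DMSO for no effect and high-concentration cycloheximide for full effect; nearly all actives have a fitted effect of over 75% in size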
# TbPYK confirm – confirmation of Trypanosoma brucei pyruvate kinase inhibitors; shares compounds with PLK1 PBD block; 67% of 890 active; recombinant TbPYK, Kinase-Glo ATP luminescence; Potency, µM (top dose mostly 76.9 µM), for the others: at the top dose activity change, negative = inhibition, usual class: inhibitors; further: on the % scale 0 is the no-effect control and ±100 the full control effect; nearly all actives have a fitted effect of over 70% in size
# TbPYK orthogonal – inhibits T. brucei pyruvate kinase in orthogonal ADP-Glo assay. recombinant TbPYK, ADP-Glo luminescence, 60 min. 62% of 890 active. Potency, µM (doses to about 76.9 µM), without a hit: at the top dose activity change, negative = inhibition, actives largely listed as inhibitors. shares compounds with PLK1 PBD block; further: on the % scale 0 is the no-effect control and ±100 the full control effect; nearly all actives have a fitted effect of over 75% in size
# Numbers without * were called inactive; u = inconclusive; x = no result shown; [ ] = another dose, or the depositor's remark. Hits are enriched below; roughly 11% of the tested compounds scored in any of these assays. The call rests on the fitted dose curve; in most records, active means well fitted curve in the direction sought with a large enough effect; inconclusive means small, poorly fitted or top-dose-only effect, or another doubt; inactive means no such curve, though single readings can be large; an effect the other way counts as inactive or inconclusive. Potency means the concentration at half of the fitted maximal effect.
SMILES,BAZ2B block,JMJD2A Tudor inh,VDR inh,PLK1 PBD block,G9a block,HP1b binding inh,TbPYK confirm,TbPYK orthogonal,others
O=C(CCCCn1c(=S)[nH]c2ccsc2c1=O)NCc1ccc2c(c1)OCO2,u,-33%,-15%,-27%,10µM*,17%,0.35µM*,1.1µM*,
O=[N+]([O-])c1cc2no[n+]([O-])c2cc1N1CCCCC1,x,45µM*,40µM*,2.7µM*,x,14µM*,2.2µM*,3.5µM*,
COc1ccc(C(=O)/C=C/C(=O)N(CC(=O)NC2CCCCC2)CC2CCCO2)c(O)c1 (stereo not drawn),-30%,-20%,8.9µM*,6.7µM*,8.9µM*,-5%,7.1µM*,10µM*,VDR inh confirm=6.7*;VDR FP=u;VDR bla reporter=13µM*;VDR cytotox=15µM*
Cc1cc(C2=NNC(=Nc3ccccc3)SC2)c(C)n1C,u,u,-8%,-5%,8.9µM*,u,u,14µM*,
O=C(c1ccccc1)c1ccc2nc(-c3ccco3)c(-c3ccco3)nc2c1,14µM*,13µM*,45µM*,7.5µM*,3.2µM*,16µM*,u,u,
c1cncc(Nc2nc(-c3cccs3)cs2)c1,u,20µM*,u,19µM*,u,u,-21%,u,
Cc1csc(N=Nc2ccc(N(C)C)cc2)[n+]1[O-],x,x,x,-2%,x,x,18µM*,12%,
COc1ccc(N2CC(NC(=O)/C=C\c3ccccc3)CC2=O)cc1OC (stereo not drawn),0%,0%,18%,x,10%[59 µM],27%,x,x,
CCN(CC)C(=O)CSc1nc2c(sc(=S)n2-c2ccccc2)c(=O)n1-c1ccccc1OC,-9%,-25%,7%,1%,12%,10%,x,x,
COc1cnc(-c2ccccn2)nc1Oc1ccc(Cl)c2ccccc12,-37%,-35%,4%,1%,24%,19%,x,x,
O=c1[nH][nH]c2c1[C@@H](c1ccc(F)cc1)O[C@H](CCc1ccccc1)C2,x,x,x,-15%,x,x,x,x,
CCCCCCCCSC1=CC(=O)C(OC)=C(OC)C1=O,x,x,x,2.4µM*,x,x,2.8µM*,4µM*,
COCc1c(Br)c(C)nc(OCC(=O)N/N=C/c2cc(C)n(-c3ccc([N+](=O)[O-])cc3)c2C)c1C#N,5%,-11%,-4%,-8%,-2%[59 µM],49%,x,x,
COc1cccc(C(=O)CSc2nnc(CNS(C)(=O)=O)n2-c2ccc(C)cc2)c1,-24%,18µM*,u,-19%,18µM*,u,u,28µM*,
O=C(CCCN=C1NS(=O)(=O)c2ccccc21)OCC(=O)c1ccccc1Cl,6%,-10%,-8%,-4%,u,20%,x,x,
CN1C(=CC=C2C=C(I)C(=O)C(I)=C2)C(C)(C)c2ccccc21,u,u,6%,55%,x,u,u,6%,
CCOC(=O)c1ccc(NS(=O)(=O)c2cn(C)cn2)cc1,-4%[57.1 µM],-32%,-19%,7%,8%,-7%,x,x,
Cc1ccc(NNS(=O)(=O)c2ccc(C)cc2)cc1,20µM*,3.2µM*,u,3.8µM*,0.79µM*,u,8.9µM*,u,
Nc1ccn(CCCNCC(c2ccccc2)c2ccccc2)c(=O)n1,x,x,x,-4%,x,x,x,x,
C[C@@H]1CN([C@@H](C)CO)C(=O)CCCn2cc(nn2)CO[C@H]1CN(C)S(=O)(=O)c1cccc(F)c1,x,x,x,0%,x,x,x,x,
CCN1C(=O)/C(=C/C=C2\C=CN(CC)c3ccccc32)SC1=S,2µM*,u,-2%,-10%,8.9µM*,3.5µM*,22µM*,u,
O=c1nccc(N/N=C/c2ccccc2O)[nH]1,50µM*,u,-18%,u,40%,25%[57 µM],u,4%,
COc1ccccc1N1C(=O)C=C(Sc2nc(C)cc(C)n2)C1=O,u,7.9µM*,u,3µM*,0.45µM*,8.9µM*,2.5µM*,3.2µM*,VDR inh confirm=2.8*;VDR FP=3.2µM*;VDR bla reporter=21µM*;VDR cytotox=u
O=C(CSc1ccc2ccccc2c1)NCCc1ccc(O)c(O)c1,x,7.9µM*,-7%,-13%,2.5µM*,79µM*,7.1µM*,16µM*,
COc1ccccc1NC(=O)C1=C(C)Nc2nc(SCc3ccccc3Cl)nn2C1c1ccccn1 (stereo not drawn),1%,1%,-16%,x,-28%[59 µM],28%,x,x,
COc1ccc(Nc2nc(N)nc(CN3CCN(c4ccc(F)cc4)CC3)n2)cc1,u,u,-9%,-1%,u,20%,x,x,
Cc1ccc(-n2nnnc2C(Cl)(Cl)c2nnnn2-c2ccc(C)cc2)cc1,u,-28%,6.3µM*,1.1µM*,u,u,1.6µM*,2.2µM*,VDR inh confirm=3.4*;VDR FP=u;VDR bla reporter=u;VDR cytotox=u
O=C(N/N=C/c1ccc(N2CCOCC2)o1)c1cccc(C(F)(F)F)c1,1%,u,25µM*,-8%,8.9µM*,-2%,u,35µM*,
CCCCn1c(SCc2ccccc2C)nc2ccsc2c1=O,114%,100%,7%,x,65%[59 µM],116%,x,x,
Nc1ccccc1SCC(O)Cn1ccc2ccccc21 (stereo not drawn),-31%,-17%,-3%,23%,-46%,3%,x,x,

# Screening results: PubChem BioAssay, National Center for Advancing Translational Sciences (NCATS)
